“And” between values parts separate entries of the source, which are not always exact repeats. Equal values may be shown once. The campaign covered roughly 340,000 compounds. About 1,200 (0.35%) were called active.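 How the source made its calls: active means potentiation over 3 SD above the plate norm (cut at about 30% in these data); inactive means the rest.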 What follows is part of a selection rich in actives, with near analogues and random picks from the rest. Where a structure was tested more than once in an assay, its records may differ in their call.
target: D(2) dopamine receptor (Homo sapiens) (UniProt P14416); assay: HTS Assay for Positive Allosteric Modulators of the Human D2 Dopamine Receptor: Primary Screen for Potentiators; conditions: HEK293 T-REx D2, calcium flux, EC20 dopamine potentiation; at 10 µM; stronger effect = higher value; further: 0% is about no effect
In short: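 Calcium flux readout, no-wash dye, 1 read/s. Inducible HEK293 Trex D2 line, overnight 30 C. Compound alone 180 s (agonist flags), then EC20 dopamine, another 180 s to score potentiation.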

Sequence of D(2) dopamine receptor (Homo sapiens) (P14416 whole entry, looked up): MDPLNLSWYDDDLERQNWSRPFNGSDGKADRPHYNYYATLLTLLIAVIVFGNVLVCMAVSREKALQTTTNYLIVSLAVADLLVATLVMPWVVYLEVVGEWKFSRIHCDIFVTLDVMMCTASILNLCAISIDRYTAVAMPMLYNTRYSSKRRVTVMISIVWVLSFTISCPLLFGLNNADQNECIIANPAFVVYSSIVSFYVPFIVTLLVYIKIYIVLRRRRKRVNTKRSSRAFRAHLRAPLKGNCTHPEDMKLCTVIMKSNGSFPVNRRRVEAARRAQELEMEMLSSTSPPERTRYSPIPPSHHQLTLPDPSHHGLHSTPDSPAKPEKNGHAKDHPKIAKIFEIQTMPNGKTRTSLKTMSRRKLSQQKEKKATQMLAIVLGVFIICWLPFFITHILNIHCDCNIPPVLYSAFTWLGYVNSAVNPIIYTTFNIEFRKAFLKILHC

Row | SMILES | potentiation
1 | Cc1ccc(-c2nn(CCC(=O)Nc3ccc(Cl)c(Cl)c3)c(=O)c3ccccc23)cc1 | -14.9% (inactive)
2 | CCN1CCc2nc3sc(C(=O)Nc4ccccc4OC(F)(F)F)c(N)c3cc2C1 | 3.95% (inactive)
3 | Cc1cc(C)c2oc(-c3cccc(NC(=O)c4cccc(F)c4)c3C)nc2c1 | -6.15% (inactive)
4 | CC(=O)NS(=O)(=O)c1ccc(NC(=S)NC(=O)C(C)(C)C)cc1 | 33.2% (active)
5 | O=C(COc1ccc(Cl)cc1)N1CCN(S(=O)(=O)c2ccc(Cl)cc2)CC1 | -3.15% (inactive)
6 | CC1CC(C)CN(CCCNC(=O)c2csc3c2CCCCC3)C1 (centres undefined) | 30.4% (active)
7 | CC1=CC(C)(C)NC(=S)N1c1ccccc1 | -0.583% (inactive)
8 | CCOC(=O)c1ccccc1NC(=O)CCc1c(C)nc2c(c1C)c(=O)n(C)c(=O)n2C | -0.581% (inactive)
9 | CCOC(=O)C1CCN(c2ncnc3c2oc2ccc(Br)cc23)CC1 | 34.7% (active)
10 | CCOC(=O)c1c(C)nc(-c2ccccc2)nc1NC(=O)C(C)C | 32.3% (active)
11 | C=CCn1c(SCn2nnc3ccccc3c2=O)nnc1-c1ccc(Cl)cc1 | 3.09% (inactive)
12 | COc1cccc(NC(=O)C2C(c3ccccc3)C2(Cl)Cl)c1 (centres undefined) | -7.1% (inactive)
13 | CCc1ccc(NS(=O)(=O)c2ccc3[nH]cc(C(=O)NCCc4cccc(C)c4)c(=O)c3c2)cc1 | -7.11% (inactive)
14 | O=C(Nc1ccc(Br)cc1)c1cc2nc(-c3ccccc3)cc(-c3ccccc3)n2n1 | -4.38% (inactive)
15 | COc1ccc(-c2nc(S(=O)(=O)c3ccccc3)c(N3CCCCC3)o2)cc1 | -5.46% (inactive)
16 | CC(C)c1ccc(C(=O)NCCCc2ccccc2)cc1 | -14.7% (inactive)
17 | CCOc1ccc(NC(=S)N2CCCCCC2)cc1 | 30.1% (active)
18 | CCCCNC(=O)c1cc(-c2ccc(Cl)c(Cl)c2)on1 | -3.44% (inactive)
19 | Cc1cccc(Cn2c(=O)n(CCC(=O)NCCc3ccc(Cl)cc3)c(=O)c3sccc32)c1 | 13% (inactive)
20 | COc1ccc(CNC(=O)COC(=O)/C=C/c2ccc(S(=O)(=O)N3CCOCC3)cc2)cc1 | 33.3% (active)
21 | CCC(C)n1[nH]c(=O)cc1N (centres undefined) | 2.87% (inactive)
22 | COc1ccc(C(C)=O)cc1CSc1nc2nc(C)cc(C)n2n1 | 34.5% (active)
23 | CCCCNC(=S)NNC(=O)c1cc(C)on1 | 37% (active)

Row | SMILES | potentiation
24 | CCOC(=O)c1ccc(N2C(=O)c3n[nH]c(-c4ccco4)c3C2c2ccc(O)cc2)cc1 (centres undefined) | -20% (inactive)
25 | Cc1nc2ccccc2n1CC(=O)N/N=C/c1cccs1 | 0.665% (inactive)
26 | CCc1ccc(NC(=O)CCNS(=O)(=O)c2cccs2)cc1 | 13.5% (inactive)
27 | CCOc1ccc(NC(=S)N2CCC(N(C)CC3CCCO3)CC2)cc1 (centres undefined) | -4.46% (inactive)
28 | O=C(NCCCN1CCN(c2cccc(Cl)c2)CC1)c1nnc(Cc2ccc(F)cc2Cl)o1 | -20.3% (inactive)
29 | COc1ccccc1NC(=O)c1oc2ccccc2c1NC(=O)C(C)C | -4.17% (inactive)
30 | Nc1nonc1-n1nnc(C(=O)N/N=C/C2CCCCC2)c1-c1ccccc1 | 38.6% (active)
31 | CCOC(=O)Cc1csc(NC(=O)CN(C)S(=O)(=O)c2ccc3c(c2)CCC(=O)N3)n1 | 43% (active)
32 | CCCN(CCC)CCNC(=O)c1ccc2c(c1)NC(=O)C(CS(=O)(=O)Cc1cccc(Br)c1)N2 (centres undefined) | 0.677% (inactive)
33 | Cc1ccc(S(=O)(=O)NCCC(=O)Nc2cccc(S(N)(=O)=O)c2)cc1C | -4.48% (inactive)
34 | CCOC(=O)N1CCC(NC(=O)c2cnn(-c3cccc(C)c3)c2C2CCN(C(=O)OC(C)(C)C)CC2)CC1 | -9.08% (inactive)
35 | COc1ccc(-n2ccn(CC(=O)Nc3ccc(C)c(C)c3)c(=O)c2=O)cc1OC | 6.27% (inactive)
36 | N#Cc1ccc(-c2cccs2)nc1SCc1ccc(Br)cc1 | -0.921% (inactive)
37 | CCOC(=O)C1CCN(c2ncnc3c2c(-c2ccccc2)cn3-c2cccc(C)c2)CC1 | -2.84% (inactive)
38 | Cc1cc(C)cc(OCC(=O)Nc2c(C(=O)c3ccccc3)oc3ccccc23)c1 | -6.36% (inactive)
39 | Cc1ccc2c(=O)c(C(=O)c3ccc(F)cc3)cn(CC(=O)NC3CCCCC3)c2n1 | -9.33% (inactive)
40 | O=C(Nc1ccc(-c2nnc(-c3ccccc3)o2)cc1)C1CCCO1 (centres undefined) | 15.5% (inactive)
41 | O=C(COC(=O)c1ccc(O)cc1O)NNC(=O)c1cccs1 | -6.83% (inactive)
42 | CN(C(=O)CSc1nnc(Nc2ccccc2)s1)C1CCS(=O)(=O)C1 (centres undefined) | -2.37% (inactive)
43 | CCN(CC(=O)NCCc1ccccc1)S(=O)(=O)c1ccccc1 | 13.4% (inactive)
44 | Cc1cc(C)n(S(=O)(=O)c2cccc([N+](=O)[O-])c2)n1 | 2.11% (inactive)
45 | FC(F)Oc1ccccc1C1CC(c2ccc(Br)s2)Nc2ncnn21 (centres undefined) | 31.8% (active)
46 | Cc1ccc(C(=O)CSc2nc3ccccc3c(=O)n2N)o1 | 2.64% (inactive)

Row | SMILES | potentiation
47 | Cc1cc2c(=O)n(C)c(SCC(=O)c3cc4ccccc4o3)nc2s1 | 30.1% (active)
48 | CC(C)(C)c1ccc(C(=O)NCC(c2ccco2)S(=O)(=O)c2ccc(F)cc2)cc1 (centres undefined) | 2.19% (inactive)
49 | COc1cccc(-n2cc(C(=O)NCc3cccc(Cl)c3)c3ccccc3c2=O)c1 | 3.92% (inactive)
50 | O=C(NCc1cc(F)cc(C(F)(F)F)c1)C1CCC(=O)N(C2CCCC2)C1 (centres undefined) | 39% (active)
51 | CCOC(=O)N1CCC(NC(=O)CCc2ccccc2)CC1 | -4.2% (inactive)
52 | Cc1c(C)c2ccc(OCC(=O)N3CCN(c4cccc(Cl)c4)CC3)cc2oc1=O | -6.58% (inactive)
53 | Cc1ccc(SCC2=NNC(=O)C2)cc1 | 31.9% (active)
54 | Cc1cccc(NC(=O)C2CCN(S(=O)(=O)c3c(C)noc3/C=C/c3ccco3)CC2)c1 | 2.71% (inactive)
55 | CCN(C(=O)c1sc2cc(OC)ccc2c1Cl)c1ccccc1 | -5.49% (inactive)
56 | NC(=O)CSc1nc2c(oc3ccccc32)c(=O)n1Cc1ccccc1 | 4.88% (inactive)
57 | COc1ccccc1-c1cc(C(=O)N2CCCCC2)no1 | -22.4% (inactive)
58 | CC(c1ccccc1)n1c(NCCCn2ccnc2)nc2c1c(=O)[nH]c(=O)n2C (centres undefined) | -8.07% (inactive)
59 | COc1ccc(CCNC(=O)c2cc(=O)c3c(C)cc(C)cc3o2)cc1OC | -14.8% (inactive)
60 | Cc1cccc(C(=O)N2c3nc(-c4ccco4)nn3C3(CCCCC3)[C@@H]3CCCC[C@@H]32)c1 | 11.9% (inactive)
61 | COc1ccccc1NC(=O)c1oc2ccccc2c1NC(=O)COc1ccccc1OC | -6.56% (inactive)
62 | COc1ccc(-c2cc(C(=O)N3CCN(c4ccc(F)cc4)CC3)no2)cc1 | -8.77% (inactive)
63 | O=C(CC12CC3CC(CC(C3)C1)C2)Nc1ccc2c(c1)COC2=O | -3.01% (inactive)
64 | O=C(NCc1ccccn1)c1c(O)c2c([nH]c1=O)CCCC2 | 4.39% (inactive)
65 | CCn1c(CN2CCC(C)CC2)nc2cc(NC(=O)c3ccccc3[N+](=O)[O-])ccc21 | -38.3% (inactive)
66 | COc1ccc(CNC(=O)C2CC(c3ccc(C(F)(F)F)cc3)=NO2)cc1 (centres undefined) | 11.9% (inactive)
67 | COc1cccc(CNC(=O)CCC(=O)N2CC3CCCN3c3ccccc32)c1 (centres undefined) | -3.32% (inactive)
68 | CC1=NCCN1S(=O)(=O)c1cccc([N+](=O)[O-])c1 | 12.8% (inactive)
69 | CCN(CC)S(=O)(=O)c1ccc2[nH]cc(C(=O)NCCc3ccccc3)c(=O)c2c1 | -2.89% (inactive) and 46.8% (active)

Row | SMILES | potentiation
70 | CCCCOc1ccc(CN2C(=O)C(=O)c3cc(Br)cc(C)c32)cc1OC | 21.8% (inactive)
71 | COC(=O)c1cnc(N2CCN(c3ccccc3OC)CC2)c2ccccc12 | 3.09% (inactive)
72 | CCc1ccc(NC(=O)c2nn(-c3ccc(C)cc3)c(=O)n(C)c2=O)cc1 | 11.1% (inactive)
73 | CCOc1ccc(-n2c(SCC(=O)NCc3ccccc3)nc3n[nH]c(C)c3c2=N)cc1 | -3.4% (inactive)
74 | COc1cn(CC(=O)Nc2cccc(C)c2C)c(CN2CCCCC2)cc1=O | -2.25% (inactive)
75 | CCOC(=O)c1ccc(NC(=S)N2CCCC2)cc1 | 8.15% (inactive)
76 | COc1ccccc1N1CCN(c2ncnc3onc(-c4ccc(F)cc4)c23)CC1 | -4.24% (inactive)
77 | O=C(Cn1cc(SCc2cccc(Cl)c2)c2ccccc21)N1CCCCC1 | 1.4% (inactive)
78 | O=C(Nc1cccc(-c2nnc(-c3ccccc3)o2)c1)C1CCCO1 (centres undefined) | 34% (active)
79 | CCOc1ccc(CNCc2c(C(=O)O)c(C)n(Cc3cccc(OC)c3)c2C)cc1OC | -3.84% (inactive)
80 | COc1ccccc1N1CCN(c2ncnc3sc(C)c(-c4ccccc4)c23)CC1 | 37.8% (active)
81 | COc1ccc(NC(=O)CSc2nccn2C2CCCC2)cc1OC | 7.4% (inactive)
82 | COc1ccccc1CNC(=O)C(=O)NCC(c1ccco1)S(=O)(=O)c1ccc(F)cc1 (centres undefined) | 11.5% (inactive)
83 | Cc1cc(O)c(C(c2ccccc2)N2CCN(c3ccccc3F)CC2)c(=O)n1Cc1ccco1 (centres undefined) | -21.6% (inactive)
84 | CC1=CC(C)(C)NC(=S)N1NC(=O)c1ccccc1Cl | 35.1% (active)
85 | Cn1c(=O)[nH]c(=O)c2c1nc(NCCCn1ccnc1)n2Cc1cccc(Br)c1 | 40% (active)
86 | Cn1c(=O)[nH]c(=O)c2c1nc(N1CCCCCC1)n2CC(=O)c1ccccc1 | -3.5% (inactive)
87 | COc1cc(OC)cc(C(=O)Nc2cc3nn(-c4ccccc4)nc3cc2Cl)c1 | 29.9% (inactive)
88 | CCOc1cc2c(cc1OCC)C(C(=O)O)C(c1ccc(OC)c(O)c1)N(C)C2=O (centres undefined) | -25.6% (inactive)
89 | CC(=O)NS(=O)(=O)c1ccccc1 | 10.6% (inactive)

Source: PubChem BioAssay AID485347 (National Center for Advancing Translational Sciences (NCATS), 2010)
